Measured values taken from PubChem BioAssay.
Calls of active or inactive are those of the source.

What was measured:
Albumin (Bos taurus) = Albumin (Bos taurus) (UniProt P02769); test: compounds binding labelled BSA control protein – biochemical, small-molecule microarray, Alexa647 label, 635/667 nm fluorescence, artefact control for SMM control protein annotation, profiling panel (AID 1118); details: BSA-A647 binding, fluorescence 635 nm, higher = more signal;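 further: score merges 667 nm emission intensity and signal-to-noise per printed compound spot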
[1] = probe aXIP binding to arrayed compounds – biochemical, NeuroSMM set, 635/667 nm fluorescence, primary screen (AID 1119); details: small-molecule microarray, higher = more signal, called active from +8 up or from −8 down;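 further: probe is the protein aXip251-270 applied at 1 µg/mL to compound-printed slides; binding of probe to printed compounds measured as 667 nm fluorescence plus signal to noise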
[2] = probe aNOTCH3 binding on compound microarray – biochemical, small-molecule microarray, 635/667 nm fluorescence, primary screen (AID 1120); details: higher = more signal;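 further: probe is a biotin-tagged antibody raised against NOTCH3 rather than NOTCH3 protein; score merges spot fluorescence near 667 nm with spot signal to noise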
[3] = probe aNOTCH2 binding on compound microarray – biochemical, small-molecule microarray, 635/667 nm fluorescence, primary screen (AID 1121); details: higher = more signal;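 further: score merges feature fluorescence read at 667 nm with its signal to noise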
[4] = molecular target: Carbonic anhydrase 2 (Homo sapiens) (UniProt P00918); test: compounds binding carbonic anhydrase 2 – biochemical, small-molecule microarray, Alexa647-labelled CAII, profiling panel (AID 1122); details: CAII-A647 binding fluorescence, higher = more signal
[5] = COS7 lysate on small-molecule microarray, probe aHis, 635 nm (AID 1123); details: COS7 cell lysate, fluorescence, higher = more signal;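 further: z-score combines 667nm fluorescence intensity with signal-to-noise per printed compound spot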
[6] = probe aLAP1 signal on lysate-treated microarray – cell lysate, small-molecule microarray, COS7 lysate, primary screen (AID 1124); details: probe aLAP1, fluorescence, higher = more signal;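 further: lysate comes from COS7 cells expressing LAP1 and is applied at 0.3 µg/mL; score merges spot fluorescence near 667 nm with signal-to-noise over triplicate slides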
Sam68 (KHDRBS1) = test: compounds binding KHDRBS1 protein – biochemical, small-molecule microarray, 635 nm fluorescence, primary screen (AID 1125); details: higher = more signal;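 further: score merges 667 nm channel intensity with signal to noise over triplicate slides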
[7] = test system: Chordin-like protein 2 (CHRDL2); test: compounds binding chordin-like 2 – biochemical, small-molecule microarray, 635 nm fluorescence, primary screen (AID 1126); details: fluorescence 635 nm, higher = more signal;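 further: printed compound slides probed with Chrdl2 protein at 4 µg/mL for 1 h at 4 C; score merges 667 nm emission intensity with signal to noise over three replicate slides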
[8] = molecular target: Concanavalin-A (Canavalia ensiformis) (UniProt P02866); test: compounds binding concanavalin A lectin – biochemical, small-molecule microarray, Alexa647 label, 635 nm, artefact control for SMM control protein annotation, primary screen (AID 1127); details: ConA-A647 binding fluorescence, higher = more signal;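 further: z combines 667 nm emission intensity with signal-to-noise across three replicate slides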
[9] = compounds binding Alexa647 anti-His antibody – biochemical, small-molecule microarray, 635 nm fluorescence, artefact control for SMM control protein annotation, primary screen (AID 1128); details: higher = more signal;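 further: score merges feature fluorescence with signal-to-noise for each printed compound spot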
[10] = test system: Human papillomavirus type 1a E7 protein (residues 1-88); test: HPV1a E7 small-molecule binders, primary screen, biochemical, small-molecule microarray, residues 1-88, 635 nm (AID 1129); details: small-molecule microarray binding, fluorescence 635 nm; higher = more signal
[11] = molecular target: Focal adhesion kinase 1 (Homo sapiens) (UniProt Q05397); test: PTK2 protein binding on printed compound slides – biochemical, small-molecule microarray, 635/667 nm fluorescence, BSA, DTT, primary screen (AID 1130); details: 635 nm fluorescence, higher = more signal;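 further: composite of spot emission at 667 nm and signal to noise over triplicate slides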
[12] = test system: Fibrinogen (Alexa647-labelled); test: Alexa647-fibrinogen binding to printed small molecules – biochemical, small-molecule microarray, 635/667 nm fluorescence, artefact control for SMM control-protein annotation, profiling panel (AID 1131); details: fibrinogen-A647 binding fluorescence, higher = more signal;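 further: z-score merges 667 nm fluorescence with per-spot signal-to-noise over triplicate slides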
[13] = molecular target: Follistatin (Homo sapiens) (UniProt P19883); test: FST protein binding to printed compounds – biochemical, small-molecule microarray, 635/667 nm fluorescence, primary screen (AID 1132); details: 635 nm fluorescence, higher = more signal
[14] = molecular target: Fibroblast growth factor 2 (Homo sapiens) (UniProt P09038); test: basic fibroblast growth factor binding to printed compounds – biochemical, small-molecule microarray, 635/667 nm fluorescence, primary screen (AID 1133); details: FGF2, fluorescence 635/667, higher = more signal
[15] = JC-1 mitochondrial potential readout, lung cancer cells – cell-based, A549, JC-1 fluorescence, basal, 24 h, 100 nL, profiling panel (AID 1138); details: higher = more signal;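 further: A549 lung adenocarcinoma cells under basal conditions with no added stimulus; test concentration not given here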
Lefty1 = Lefty1 protein binding to printed compounds – biochemical, small-molecule microarray, 635/667 nm fluorescence, primary screen (AID 1139); details: fluorescence 635/667, higher = more signal
[16] = test system: wheat germ agglutinin (Triticum aestivum), Alexa647-labelled; test: Alexa647-WGA lectin binding to printed small molecules – biochemical, small-molecule microarray, 635/667 nm fluorescence, artefact control for SMM control-protein annotation, profiling panel (AID 1140); details: WGA-A647 binding, 635 nm fluorescence, higher = more signal;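 further: score merges 667 nm feature emission with signal to noise over triplicate slides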
[17] = molecular target: Luciferin 4-monooxygenase (Photinus pyralis) (UniProt P08659); test: inhibition of purified Photinus pyralis luciferase – biochemical, luminescence, purified enzyme, 2006 set, primary screen (AID 1141); details: purified firefly luciferase, SteadyGlo luminescence, 30 min; higher = more signal, called active from +8 up or from −8 down;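 further: cell-free assay with purified firefly luciferase at 100 ng per well in PBS; test concentration not given here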
Luciferin 4-monooxygenase (Photinus pyralis), sequence (P08659 whole entry, looked up): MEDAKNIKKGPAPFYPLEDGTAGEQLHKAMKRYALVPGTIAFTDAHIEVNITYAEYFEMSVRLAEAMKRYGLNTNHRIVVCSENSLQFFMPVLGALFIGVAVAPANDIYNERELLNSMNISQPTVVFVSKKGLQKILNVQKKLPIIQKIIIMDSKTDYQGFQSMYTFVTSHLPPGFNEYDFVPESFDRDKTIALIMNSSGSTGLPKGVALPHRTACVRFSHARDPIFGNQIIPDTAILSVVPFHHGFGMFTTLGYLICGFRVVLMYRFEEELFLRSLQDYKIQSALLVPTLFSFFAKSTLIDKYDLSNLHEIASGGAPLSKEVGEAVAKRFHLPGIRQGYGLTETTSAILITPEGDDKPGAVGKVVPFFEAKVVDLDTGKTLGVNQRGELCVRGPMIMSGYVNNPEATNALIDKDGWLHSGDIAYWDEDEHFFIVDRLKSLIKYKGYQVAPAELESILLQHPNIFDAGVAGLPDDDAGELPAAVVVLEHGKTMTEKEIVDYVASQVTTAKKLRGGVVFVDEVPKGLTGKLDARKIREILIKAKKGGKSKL

Focal adhesion kinase 1 (Homo sapiens), sequence (Q05397 whole entry, looked up): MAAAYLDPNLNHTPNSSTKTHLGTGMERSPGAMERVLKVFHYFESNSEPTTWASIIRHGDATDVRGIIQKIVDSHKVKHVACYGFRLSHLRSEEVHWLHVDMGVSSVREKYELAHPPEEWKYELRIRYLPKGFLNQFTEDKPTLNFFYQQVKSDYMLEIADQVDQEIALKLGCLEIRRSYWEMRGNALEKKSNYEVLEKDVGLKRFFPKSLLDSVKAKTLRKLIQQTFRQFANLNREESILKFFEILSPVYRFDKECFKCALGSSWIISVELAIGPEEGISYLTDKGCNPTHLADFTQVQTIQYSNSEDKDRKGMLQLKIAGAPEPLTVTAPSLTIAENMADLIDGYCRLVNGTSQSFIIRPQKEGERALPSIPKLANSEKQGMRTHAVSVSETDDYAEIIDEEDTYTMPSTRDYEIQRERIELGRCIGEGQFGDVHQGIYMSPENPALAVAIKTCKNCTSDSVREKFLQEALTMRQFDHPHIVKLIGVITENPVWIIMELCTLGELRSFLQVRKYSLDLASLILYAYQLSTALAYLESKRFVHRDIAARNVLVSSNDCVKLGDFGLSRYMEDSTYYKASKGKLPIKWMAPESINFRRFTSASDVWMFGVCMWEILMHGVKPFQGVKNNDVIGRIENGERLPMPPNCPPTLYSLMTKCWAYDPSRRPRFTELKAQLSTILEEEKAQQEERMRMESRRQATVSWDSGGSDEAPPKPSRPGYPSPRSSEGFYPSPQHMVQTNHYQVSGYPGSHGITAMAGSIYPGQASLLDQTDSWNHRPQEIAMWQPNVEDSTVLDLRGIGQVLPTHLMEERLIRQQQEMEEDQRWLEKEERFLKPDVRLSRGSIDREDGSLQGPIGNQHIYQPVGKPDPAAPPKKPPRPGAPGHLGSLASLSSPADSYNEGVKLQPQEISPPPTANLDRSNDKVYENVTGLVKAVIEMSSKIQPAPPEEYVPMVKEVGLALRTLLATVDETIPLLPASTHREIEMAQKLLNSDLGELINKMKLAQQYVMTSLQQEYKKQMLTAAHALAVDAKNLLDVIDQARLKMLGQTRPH
Albumin (Bos taurus), sequence (P02769 whole entry, looked up): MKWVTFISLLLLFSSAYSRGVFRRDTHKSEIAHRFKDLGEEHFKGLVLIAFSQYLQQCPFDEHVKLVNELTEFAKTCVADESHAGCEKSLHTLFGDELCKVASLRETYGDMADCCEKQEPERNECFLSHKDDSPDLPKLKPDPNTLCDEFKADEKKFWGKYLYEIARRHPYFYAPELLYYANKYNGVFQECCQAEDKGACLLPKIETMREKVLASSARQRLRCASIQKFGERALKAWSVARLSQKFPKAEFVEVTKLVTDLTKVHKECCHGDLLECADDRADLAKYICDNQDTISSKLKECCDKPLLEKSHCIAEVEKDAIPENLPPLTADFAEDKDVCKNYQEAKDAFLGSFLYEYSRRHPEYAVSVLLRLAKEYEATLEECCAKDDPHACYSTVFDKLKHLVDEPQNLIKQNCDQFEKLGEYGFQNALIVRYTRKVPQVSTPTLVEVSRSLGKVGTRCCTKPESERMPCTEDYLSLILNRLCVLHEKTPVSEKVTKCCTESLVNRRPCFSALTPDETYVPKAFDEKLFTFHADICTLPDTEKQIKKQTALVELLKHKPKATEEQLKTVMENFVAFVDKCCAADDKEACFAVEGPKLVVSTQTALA
Fibroblast growth factor 2 (Homo sapiens), sequence (P09038 whole entry, looked up): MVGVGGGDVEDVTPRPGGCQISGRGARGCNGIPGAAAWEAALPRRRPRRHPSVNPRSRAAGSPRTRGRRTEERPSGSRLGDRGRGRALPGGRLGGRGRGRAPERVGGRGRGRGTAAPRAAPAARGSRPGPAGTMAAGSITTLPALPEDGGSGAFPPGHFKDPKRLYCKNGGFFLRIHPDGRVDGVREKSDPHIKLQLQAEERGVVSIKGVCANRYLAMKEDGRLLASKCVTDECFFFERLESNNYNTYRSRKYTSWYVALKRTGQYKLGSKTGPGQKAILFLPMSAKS
Follistatin (Homo sapiens), sequence (P19883 whole entry, looked up): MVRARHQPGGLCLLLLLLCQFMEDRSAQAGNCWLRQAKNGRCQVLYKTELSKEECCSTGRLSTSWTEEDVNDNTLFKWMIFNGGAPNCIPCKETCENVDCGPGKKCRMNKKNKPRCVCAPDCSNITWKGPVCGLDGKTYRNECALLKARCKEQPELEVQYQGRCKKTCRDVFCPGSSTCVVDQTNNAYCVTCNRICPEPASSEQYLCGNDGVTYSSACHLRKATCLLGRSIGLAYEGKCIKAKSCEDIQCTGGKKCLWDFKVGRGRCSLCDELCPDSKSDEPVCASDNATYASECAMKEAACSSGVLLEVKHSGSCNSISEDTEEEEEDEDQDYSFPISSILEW
Concanavalin-A (Canavalia ensiformis), sequence (P02866 whole entry, looked up): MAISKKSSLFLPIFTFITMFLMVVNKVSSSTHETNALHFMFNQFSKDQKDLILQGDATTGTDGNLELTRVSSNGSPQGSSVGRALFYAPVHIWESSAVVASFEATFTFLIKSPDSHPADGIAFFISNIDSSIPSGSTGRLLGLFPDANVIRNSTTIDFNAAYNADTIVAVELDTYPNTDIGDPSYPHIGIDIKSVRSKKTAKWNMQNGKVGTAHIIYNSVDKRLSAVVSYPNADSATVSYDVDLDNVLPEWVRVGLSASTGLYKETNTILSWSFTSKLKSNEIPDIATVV

Structure (SMILES)	composite z-score (Albumin (Bos taurus))	composite Z-score [1]	composite z-score [2]	composite z-score [3]	composite z-score [4]	composite z-score [5]	composite z-score [6]	composite z-score (Sam68 (KHDRBS1))	composite z-score [7]	composite z-score [8]	composite z-score [9]	composite z-score [10]	composite z-score [11]	composite z-score [12]	composite z-score [13]	composite z-score [14]	z-score [15]	composite z-score (Lefty1)	composite z-score [16]	z-score [17]
C[N+](C)(C)CCCCNC(=O)[C@@H]1C[C@@H]2C(=O)NCC(=O)N2[C@@H]1c1cccc(OCCO)c1	-0.656	0.617 (inactive)	0.0297	-0.19	0.434	2.15	1.27	0.781	1.29	1.14	2.59	1.15	-0.421	0.78	1.49	1.94	1.87	1.6	1.02	-1.9 (inactive)
C[N+](C)(C)CCCC[C@@H]1NC(=O)[C@@H]2C[C@H](C(=O)NCCCCCNC(=O)CS)[C@H](c3ccc(O)cc3)N2C1=O	-0.172	-0.419 (inactive)	-0.152	-0.179	0.728	1.05	0.453	0.245	-0.479	1.12	1.6	0.076	-0.0206	0.141	1.46	1.19	1.52	1.02	0.477	-0.703 (inactive)
C=CC[C@]1(C(=O)N(C)C)N=C(c2ccc(OCCCO)cc2)O[C@H]1c1ccccc1CN=[N+]=[N-]	0.79	0.328 (inactive)	-0.014	0.0111	0.548	2.11	0.79	1.04	-0.474	1.11	1.84	1.23	0.418	0.415	1.27	0.521	2.49	-0.168	0.757	-1.12 (inactive)
CN1C=C(C(=O)OCCS(C)(=O)=O)C(C(=O)OCCS(C)(=O)=O)=CC(CCCO)=CC1c1cccs1 (stereo not given)	-0.945	1.4 (inactive)	-0.132	-0.0837	-0.167	-0.12	0.0548	1.13	0.443	-0.508	0.478	0.77	0.275	-0.463	0.775	0.371	3.12	1.07	-0.485	-1.52 (inactive)
C=CCC(OC(C)=O)[C@@H]1[C@@H](N(Cc2ccc(-c3cccc(C(F)(F)F)c3)o2)C(=O)c2ccc(-c3ccccc3)cc2)c2cc(OCCCO)ccc2N1C(=O)Cc1ccc(OC)cc1 (stereo not given in full)	-0.84	0.298 (inactive)	-0.0647	-0.0832	-0.149	-0.249	-0.231	-0.836	-0.0712	-1.26	-0.729	0.0685	-0.0642	-0.407	0.451	-0.196	1.65	-0.128	0.15	-0.626 (inactive)
Cc1ccc(N2C(=O)c3ccccc3[C@](C)(C(=O)NC3CC3)[C@@H]2c2ccc(CO)cc2)nc1	-0.0191	0.186 (inactive)	-0.132	-0.0698	0.78	0.529	1.18	-0.501	0.407	-0.816	-0.373	-0.644	-0.0892	-0.777	1.22	0.373	1.13	-0.105	0.618	-1.5 (inactive)
NC(=O)NCC#Cc1ccc2c(c1)[C@]1(C(=O)N2)[C@H](c2ccc(OCCO)cc2)N2[C@H](c3ccccc3)[C@H](c3ccccc3)OC(=O)[C@H]2[C@@H]1C(=O)Nc1nc2ccccc2s1	-0.0355	-0.883 (inactive)	-0.132	-0.0629	0.0165	0.966	0.436	-0.112	0.175	0.0806	-0.609	0.123	0.0616	0.0886	0.923	-0.292	-2.17	-0.609	0.244	-2.15 (inactive)
COCCCNC(=O)[C@@]1(C)c2ccccc2C(=O)N(Cc2cc(F)cc(C(F)(F)F)c2)[C@H]1c1ccc(CO)cc1	-1.33	0.0737 (inactive)	-0.336	-0.126	0.74	2.01	0.346	0.0363	-1.94	-0.453	-0.224	-1.01	-0.706	-1.61	-1.48	-0.521	1.25	-1.73	-1.26	-1.13 (inactive)
COCCCNC(=O)[C@@]1(Cc2ccccc2)N=C(c2ccc(OCCCO)cc2)O[C@H]1c1ccccc1N=[N+]=[N-]	0.765	-0.597 (inactive)	0.385	0.0538	0.405	0.877	0.516	0.846	-0.297	0.0647	0.644	1.16	0.635	0.881	1.48	1.58	2.03	0.269	1.15	-4.34 (inactive)
COc1ccc(CCNC(=O)[C@@]2(Sc3ccc(C)cc3)CC(=O)N(Cc3ccccc3)[C@@H]2c2ccc(CO)cc2I)cc1	-0.605	-0.224 (inactive)	-0.289	-0.2	0.377	0.666	2.03	0.247	-0.974	0.508	1.06	0.408	0.0363	-0.718	-0.168	-0.662	2.51	-0.89	-0.0265	-0.707 (inactive)
